A short description of experiment [1]: compounds binding Alexa647 anti-His antibody – biochemical, small-molecule microarray, 635 nm fluorescence, artefact control for SMM control protein annotation, primary screen (AID 1128).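 Note: score merges feature fluorescence with signal-to-noise for each printed compound spot.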 The conditions noted are these: higher = more signal.
The subject of experiment [2] is Human papillomavirus type 1a E7 protein (residues 1-88). The experiment can be described thus: HPV1a E7 small-molecule binders, primary screen, biochemical, small-molecule microarray, residues 1-88, 635 nm (AID 1129). The note with it: small-molecule microarray binding, fluorescence 635 nm; higher = more signal.
Experiment [3] addresses Focal adhesion kinase 1 (Homo sapiens) (UniProt Q05397). The experiment can be described thus: PTK2 protein binding on printed compound slides – biochemical, small-molecule microarray, 635/667 nm fluorescence, BSA, DTT, primary screen (AID 1130).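 Note: composite of spot emission at 667 nm and signal to noise over triplicate slides.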 The conditions noted are these: 635 nm fluorescence, higher = more signal.
The subject of experiment [4] is Fibrinogen (Alexa647-labelled). Kind of experiment: Alexa647-fibrinogen binding to printed small molecules – biochemical, small-molecule microarray, 635/667 nm fluorescence, artefact control for SMM control-protein annotation, profiling panel (AID 1131).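 Note: z-score merges 667 nm fluorescence with per-spot signal-to-noise over triplicate slides.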 The note with it: fibrinogen-A647 binding fluorescence, higher = more signal.
In experiment [5] the target is Follistatin (Homo sapiens) (UniProt P19883). Kind of experiment: FST protein binding to printed compounds – biochemical, small-molecule microarray, 635/667 nm fluorescence, primary screen (AID 1132). The conditions noted are these: 635 nm fluorescence, higher = more signal.
Follistatin (Homo sapiens), sequence (P19883 whole entry, looked up): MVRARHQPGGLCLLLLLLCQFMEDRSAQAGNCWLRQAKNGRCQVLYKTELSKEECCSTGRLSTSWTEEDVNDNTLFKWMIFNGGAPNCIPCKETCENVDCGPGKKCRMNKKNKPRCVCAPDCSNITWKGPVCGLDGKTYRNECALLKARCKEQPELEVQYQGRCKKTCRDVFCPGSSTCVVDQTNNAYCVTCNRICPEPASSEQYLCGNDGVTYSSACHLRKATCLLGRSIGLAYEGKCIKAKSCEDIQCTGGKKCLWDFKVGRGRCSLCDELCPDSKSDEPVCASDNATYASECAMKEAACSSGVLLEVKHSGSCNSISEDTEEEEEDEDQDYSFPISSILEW
Experiment [6] deals with Fibroblast growth factor 2 (Homo sapiens) (UniProt P09038). Kind of experiment: basic fibroblast growth factor binding to printed compounds – biochemical, small-molecule microarray, 635/667 nm fluorescence, primary screen (AID 1133). The note with it: FGF2, fluorescence 635/667, higher = more signal.
Fibroblast growth factor 2 (Homo sapiens), sequence (P09038 whole entry, looked up): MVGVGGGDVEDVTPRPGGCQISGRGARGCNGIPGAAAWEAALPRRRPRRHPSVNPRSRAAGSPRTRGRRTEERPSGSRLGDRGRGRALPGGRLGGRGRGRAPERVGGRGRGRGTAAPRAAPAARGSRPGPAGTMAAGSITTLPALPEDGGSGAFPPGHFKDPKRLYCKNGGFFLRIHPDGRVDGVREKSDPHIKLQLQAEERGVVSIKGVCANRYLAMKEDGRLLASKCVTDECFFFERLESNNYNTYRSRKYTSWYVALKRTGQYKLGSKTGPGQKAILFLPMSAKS
Experiment [7] can be described thus: JC-1 mitochondrial potential readout, lung cancer cells – cell-based, A549, JC-1 fluorescence, basal, 24 h, 100 nL, profiling panel (AID 1138).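 Note: A549 lung adenocarcinoma cells under basal conditions with no added stimulus; test concentration not given here.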 The note with it: higher = more signal.
In a further experiment the test system is Lefty1. Kind of experiment: Lefty1 protein binding to printed compounds – biochemical, small-molecule microarray, 635/667 nm fluorescence, primary screen (AID 1139). The note with it: fluorescence 635/667, higher = more signal.
The test system of experiment [8] is wheat germ agglutinin (Triticum aestivum), Alexa647-labelled. Kind of experiment: Alexa647-WGA lectin binding to printed small molecules – biochemical, small-molecule microarray, 635/667 nm fluorescence, artefact control for SMM control-protein annotation, profiling panel (AID 1140).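 Note: score merges 667 nm feature emission with signal to noise over triplicate slides.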 The conditions noted are these: WGA-A647 binding, 635 nm fluorescence, higher = more signal.

Experiment [9] deals with Luciferin 4-monooxygenase (Photinus pyralis) (UniProt P08659). The experiment can be described thus: inhibition of purified Photinus pyralis luciferase – biochemical, luminescence, purified enzyme, 2006 set, primary screen (AID 1141).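 Note: cell-free assay with purified firefly luciferase at 100 ng per well in PBS; test concentration not given here.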 The conditions noted are these: purified firefly luciferase, SteadyGlo luminescence, 30 min; higher = more signal, called active from +8 up or from −8 down.
Luciferin 4-monooxygenase (Photinus pyralis), sequence (P08659 whole entry, looked up): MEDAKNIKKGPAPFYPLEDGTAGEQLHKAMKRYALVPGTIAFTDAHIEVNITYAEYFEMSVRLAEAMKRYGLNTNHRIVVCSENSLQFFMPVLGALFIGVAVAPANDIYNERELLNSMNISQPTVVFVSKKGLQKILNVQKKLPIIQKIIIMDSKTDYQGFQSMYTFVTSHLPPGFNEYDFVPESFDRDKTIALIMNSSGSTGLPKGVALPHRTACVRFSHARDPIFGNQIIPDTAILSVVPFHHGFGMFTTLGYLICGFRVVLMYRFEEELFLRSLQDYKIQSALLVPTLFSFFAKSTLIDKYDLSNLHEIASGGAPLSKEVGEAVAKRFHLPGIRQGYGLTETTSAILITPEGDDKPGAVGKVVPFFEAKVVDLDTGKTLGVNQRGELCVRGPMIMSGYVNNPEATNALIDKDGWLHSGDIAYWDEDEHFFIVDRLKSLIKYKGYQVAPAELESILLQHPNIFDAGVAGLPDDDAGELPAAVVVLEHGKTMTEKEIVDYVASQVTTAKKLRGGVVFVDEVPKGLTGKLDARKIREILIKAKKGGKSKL

For experiment [10], the system named is Wnt5a (protein binding on small-molecule microarray). Kind of experiment: small molecules binding Wnt5a protein – biophysical, small-molecule microarray, 635/667 nm fluorescence, primary screen (AID 1142).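 Note: fluorescence read at 667 nm with signal to noise per printed feature.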 The conditions noted are these: 635 nm fluorescence, higher = more signal.
The nature of experiment [11]: ATP-based viability of Huh7 replicon cells – cell-based, CellTiter-Glo luminescence, basal, 48 h, cytotoxicity control for HCV replication inhibitor project, primary screen (AID 1143).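 Note: Huh7 hepatoma cells carrying a hepatitis C replication reporter with no stimulus; test concentration not given here.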 The note with it: higher = more signal, called active from +8 up or from −8 down. (In general: Replicon systems follow genome replication, usually without infectious particles.)
The nature of experiment [12]: Pseudomonas biofilm growth suppression – PAO1 strain, BacTiter-Glo luminescence, LB-PBS, primary screen (AID 1144). The note with it: P. aeruginosa PAO1 biofilm, 12 h, higher = more signal.
Experiment [13] in a line: basal CRE-LacZ reporter activity in PC12 – cell-based, unstimulated, primary screen (AID 1145). The note with it: no forskolin, luminescence, 4.5 h, higher = more signal, called active from +8 up or from −8 down.
A short description of experiment [14]: forskolin-driven CRE-LacZ activity in PC12 – cell-based, CRE-LacZ reporter, forskolin-stimulated, primary screen (AID 1146).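 Note: PC12 cells with 6xCRE LacZ reporter stimulated by forskolin 10 µM; beta-galactosidase reporter signal reflecting CREB driven transcription.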 The note with it: luminescence, 4.5 h, higher = more signal, called active from +8 up or from −8 down.
Experiment [15] concerns the target Streptavidin (Streptomyces avidinii) (UniProt P22629). The experiment can be described thus: compounds binding control protein streptavidin – biophysical, small-molecule microarray, 635/667 nm fluorescence, artefact control for SMM compound annotation, primary screen (AID 1147).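 Note: signal reflects streptavidin binding to arrayed compounds as a control protein.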 The note with it: higher = more signal.
Experiment [16] in a line: probe aInhba binding on compound microarray – biochemical, small-molecule microarray, 635/667 nm fluorescence, primary screen (AID 1148).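 Note: score merges 667nm spot fluorescence with signal-to-noise for antibody binding to printed compounds.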 The conditions noted are these: higher = more signal.
The target in experiment [17] is Torsin-1A (Homo sapiens) (UniProt O14656). The experiment can be described thus: TOR1A wild-type binding on microarray – cell lysate, small-molecule microarray, lysate, 635/667 nm, primary screen (AID 1149). The note with it: COS7 hTOR1A-WT lysate, 635 nm fluorescence, higher = more signal.
Torsin-1A (Homo sapiens), sequence (O14656 whole entry, looked up): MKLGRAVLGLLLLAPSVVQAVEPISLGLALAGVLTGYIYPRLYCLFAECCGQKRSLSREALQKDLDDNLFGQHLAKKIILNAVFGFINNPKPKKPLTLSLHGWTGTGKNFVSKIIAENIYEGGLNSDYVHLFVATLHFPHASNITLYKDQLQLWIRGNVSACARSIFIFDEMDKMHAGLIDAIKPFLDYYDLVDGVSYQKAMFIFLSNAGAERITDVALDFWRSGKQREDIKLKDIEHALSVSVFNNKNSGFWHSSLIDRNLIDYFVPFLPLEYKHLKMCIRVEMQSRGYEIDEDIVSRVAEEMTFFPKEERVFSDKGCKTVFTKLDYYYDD
Experiment [18] has the same target. Kind of experiment: torsin A mutant lysate binding on microarrays – cell lysate, small-molecule microarray, COS7 lysate, 635/667 nm fluorescence, primary screen (AID 1150).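 Note: score pools 667 nm emission and signal to noise measuring lysate protein binding.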 The conditions noted are these: COS7 hTOR1A mutant lysate, 635 nm fluorescence, higher = more signal.
Experiment [19] relates to Sonic hedgehog protein (Shh). The experiment can be described thus: Sonic hedgehog microarray binding compounds – biochemical, small-molecule microarray, 635/667 nm fluorescence, primary screen (AID 1151).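 Note: Shh protein binding to compounds spotted on small-molecule microarray slides; score combines spot fluorescence intensity with signal-to-noise across triplicate slides.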 The conditions noted are these: 635 nm fluorescence, higher = more signal.

Each structure is given as a SMILES string. Active and inactive are the calls of the source. Unless noted, the rule behind the calls is not given here.

Streptavidin (Streptomyces avidinii), sequence (P22629 whole entry, looked up): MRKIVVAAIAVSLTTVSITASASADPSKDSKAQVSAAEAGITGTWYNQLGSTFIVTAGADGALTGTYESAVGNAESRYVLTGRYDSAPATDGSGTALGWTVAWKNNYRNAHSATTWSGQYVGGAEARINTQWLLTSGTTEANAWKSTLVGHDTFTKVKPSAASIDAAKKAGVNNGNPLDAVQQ
Focal adhesion kinase 1 (Homo sapiens), sequence (Q05397 whole entry, looked up): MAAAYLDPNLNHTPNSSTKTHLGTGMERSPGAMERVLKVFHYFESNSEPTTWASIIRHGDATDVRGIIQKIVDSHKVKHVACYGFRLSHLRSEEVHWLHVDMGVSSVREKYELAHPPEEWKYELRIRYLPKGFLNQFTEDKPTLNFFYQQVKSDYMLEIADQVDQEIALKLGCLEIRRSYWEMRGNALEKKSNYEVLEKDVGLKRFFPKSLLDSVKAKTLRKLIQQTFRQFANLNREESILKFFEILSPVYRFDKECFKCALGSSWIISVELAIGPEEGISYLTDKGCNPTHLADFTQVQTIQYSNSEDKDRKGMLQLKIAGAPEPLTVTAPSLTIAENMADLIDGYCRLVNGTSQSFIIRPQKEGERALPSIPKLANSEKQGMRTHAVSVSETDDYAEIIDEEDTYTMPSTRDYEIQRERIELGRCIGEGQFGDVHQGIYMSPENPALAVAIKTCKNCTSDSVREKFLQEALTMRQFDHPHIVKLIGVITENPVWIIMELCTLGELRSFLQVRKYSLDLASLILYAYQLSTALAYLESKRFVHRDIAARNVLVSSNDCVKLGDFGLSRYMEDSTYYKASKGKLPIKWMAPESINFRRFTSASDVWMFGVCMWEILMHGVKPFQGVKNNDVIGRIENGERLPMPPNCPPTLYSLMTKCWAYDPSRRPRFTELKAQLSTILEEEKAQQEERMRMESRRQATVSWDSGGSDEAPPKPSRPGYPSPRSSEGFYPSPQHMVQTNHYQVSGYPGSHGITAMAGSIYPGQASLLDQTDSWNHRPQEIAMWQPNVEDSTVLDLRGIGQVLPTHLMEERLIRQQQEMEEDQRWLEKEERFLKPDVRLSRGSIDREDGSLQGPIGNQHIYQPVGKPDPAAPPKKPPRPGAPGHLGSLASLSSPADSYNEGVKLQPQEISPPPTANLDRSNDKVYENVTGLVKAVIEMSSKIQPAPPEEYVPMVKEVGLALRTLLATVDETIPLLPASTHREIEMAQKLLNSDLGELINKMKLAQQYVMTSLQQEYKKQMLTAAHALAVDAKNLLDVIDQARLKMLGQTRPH

`COc1ccc(NN2C(C(O)c3cc(C(F)(F)F)cc(C(F)(F)F)c3)C=CC3C(=O)N(C4CCCCC4)C(=O)C32)cc1` (stereo not given): the composite z-score in [1] is 0.764; in [2] it was 1.1; in experiment [3] it was 0.359; in experiment [4], 0.895; in [5], 0.544; in experiment [6] it was -0.0047. Moreover, the composite z-score with Lefty1 is -0.364; in experiment [8], 1.2; in [10], 0.397; in experiment [15], 0.837; in experiment [16] it was 1.19; with Torsin-1A (Homo sapiens) [17] it was 0.408. Besides, the values for the composite z-score (with Torsin-1A (Homo sapiens) [18]; in experiment [19]) were 1.19 and -0.0356, respectively. Moreover, the z-score in experiment [7] was -0.822; in [9], 0.36 (inactive); in experiment [11], -2.42 (inactive); in [12] it was -1.1 (inactive); in experiment [13], -0.723 (inactive); in experiment [14] it was -0.504 (inactive).
On to `NCCCC[C@@H]1NC(=O)[C@H]2C[C@@H](C(=O)NCc3ccc(F)cc3)[C@@H](c3cccc(OCCO)c3)N2C1=O`, for which the composite z-score was found to be 2.48 in experiment [1]; 1.23 in experiment [2]; 0.0858 in experiment [3]; 0.763 in experiment [4]; 1.32 in [5]; 1.62 in [6]. The composite z-score was 1.56 in the experiment with Lefty1; 0.231 in [8]; 0.334 in [10]; -0.0648 in [15]; 0.122 in experiment [16]; 0.608 with Torsin-1A (Homo sapiens) [17]. Also, the composite z-score turned out to be 1.48 with Torsin-1A (Homo sapiens) [18] and 2.07 in experiment [19]. For the same compound, the z-score in experiment [7] is -1.7; in experiment [9], -0.434 (inactive); in [11], -0.262 (inactive); in experiment [12] it was -0.862 (inactive); in experiment [13], 0.0084 (inactive); in experiment [14] it was -0.583 (inactive).
Take `CC(C)C(=C=CC[C@@H](O)c1cccc(OCCO)c1)CCO`: the composite z-score is 0.241 in experiment [1]; 0.0895 in experiment [2]; -0.0966 in experiment [3]; 0.236 in experiment [4]; 1.14 in experiment [5]; 1.61 in experiment [6]. In addition, the composite z-score in the experiment with Lefty1 is 0.524; in [8] it was 0.271; in experiment [10], 0.263; in [15], -0.236; in experiment [16], 0.442; with Torsin-1A (Homo sapiens) [17], 0.462. Besides, the composite z-score with Torsin-1A (Homo sapiens) [18] stood at 0.0336; in experiment [19], 0.567. For the same compound, the z-score in experiment [7] is 0.265; in experiment [9] it was -0.852 (inactive); in [11] it was -0.219 (inactive); in [12], -0.468 (inactive); in [13] it was 1.37 (inactive); in experiment [14] it was -0.755 (inactive).
For the compound `CO[C@H]1O[C@H](CO)[C@@H](OC(=O)Nc2ccc(C(F)(F)F)cc2)[C@H](OC(=O)Nc2ccccc2-c2ccccc2)[C@H]1OC(=O)Nc1ccccc1-c1ccccc1`, the composite z-score is 1.7 in [1]; 1.26 in experiment [2]; 0.735 in [3]; 1.04 in experiment [4]; 1.27 in experiment [5]; 0.686 in [6]. Further, the composite z-score was 0.617 in the experiment with Lefty1; 0.662 in experiment [8]; 0.856 in [10]; 0.967 in experiment [15]; 0.0504 in [16]; 0.276 with Torsin-1A (Homo sapiens) [17]. For the same compound, the composite z-score with Torsin-1A (Homo sapiens) [18] worked out at 0.263; in [19], 1.61. Moreover, the z-score in experiment [7] was -0.132; in [9], -0.68 (inactive); in experiment [11] it was -6.09 (inactive); in [12], 0.435 (inactive); in experiment [13] it was 0.447 (inactive); in experiment [14] it was -0.747 (inactive).
As for `C#CCN(C/C=C/c1ccccc1)[C@H](CO[Si](C)(C)C(C)(C)C)c1ccccc1`, the composite z-score in experiment [1] was 0.953; in [2], -0.786; in [3], 0.329; in experiment [4], -0.759; in experiment [5] it was -0.0993; in experiment [6], -0.187. Further, the composite z-score was 0.178 in the experiment on Lefty1; -0.0631 in [8]; -0.276 in experiment [10]; -0.531 in experiment [15]; -0.0719 in experiment [16]; -0.805 with Torsin-1A (Homo sapiens) [17]. Moreover, the composite z-score with Torsin-1A (Homo sapiens) [18] is -0.239; in experiment [19], 0.0896. The z-score in experiment [7] was -2.21; in experiment [9], 0.43 (inactive); in experiment [11], -0.832 (inactive); in experiment [12] it was 0.221 (inactive); in experiment [13], -0.0487 (inactive); in experiment [14], -0.626 (inactive).
On to `COc1ccc(CC[C@H](O)c2cccc(OCC(=O)OC(C)(C)C)c2)cc1`, for which the composite z-score in experiment [1] is 0.697; in experiment [2], 1.01; in [3], 0.464; in experiment [4], 1.04; in [5], 1.02; in [6], 0.625. In addition, the composite z-score with Lefty1 is 1.01; in experiment [8] it was 0.906; in [10], 0.42; in [15], 1.77; in [16], 0.156; in the experiment with Torsin-1A (Homo sapiens) [17] it was 0.584. Also, the composite z-score is 0.977 in the experiment with Torsin-1A (Homo sapiens) [18] and 1.37 in experiment [19]. The z-score in [7] is 0.383; in [9], 0.275 (inactive); in [11], -3.93 (inactive); in experiment [12], -0.0717 (inactive); in experiment [13], 0.595 (inactive); in experiment [14], -0.251 (inactive).

The record behind these values is PubChem BioAssay.
